Test results reported in the supplement of paper PMC8728848.
Shown is part of a subset that was picked to be rich in the strongest signals.

Legend:
Experiment in all cases: glycan array binding signal (z-score within array); higher = stronger binding
Details in all cases: glycan notation: IUPAC condensed, linker removed
[1] = target: GlcA3S(b1-3)Gal(b1-4)GlcNAc(b1-2)Man
In short: (§1)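 Glycan array binding is given as a within-array Z-score, which can be read as non-binding when negative. The arrays, 3228 of them, came from the Consortium for Functional Glycomics database and were retained only where the protein sequence was available. Z-scores were averaged across arrays of the same protein sequence at different concentrations or buffers and across linkers.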

[2] = target: GlcNAc(a1-4)Gal(b1-3)GlcNAc
In short: as §1

[3] = target: GlcNAc(b1-2)[GlcNAc(b1-4)]Man(a1-3)[GlcNAc(b1-2)Man(a1-6)]Man(b1-4)GlcNAc(b1-4)GlcNAc
In short: as §1

[4] = target: GlcNAc(b1-3)Gal(b1-3)GalNAc
In short: as §1

[5] = target: GlcNAc(b1-3)Gal(b1-4)GlcNAc(b1-3)Gal(b1-4)GlcNAc(b1-2)Man(a1-3)[GlcNAc(b1-3)Gal(b1-4)GlcNAc(b1-3)Gal(b1-4)GlcNAc(b1-2)Man(a1-6)]Man(b1-4)GlcNAc(b1-4)[Fuc(a1-6)]GlcNAc
In short: as §1

[6] = target: GlcNAc(b1-3)Gal(b1-4)GlcNAc(b1-6)[Gal(b1-3)]GalNAc
In short: as §1

[7] = target: GlcNAc(b1-3)Gal(b1-4)GlcNAc(b1-6)[GlcNAc(b1-3)]Gal(b1-4)GlcNAc
In short: as §1

[8] = target: GlcNAc(b1-4)Gal(b1-4)GlcNAc
In short: as §1

[9] = target: GlcNAc(b1-4)GlcNAc(b1-4)GlcNAc(b1-4)GlcNAc(b1-4)GlcNAc
In short: as §1

GlcNAc(b1-6)GalNAc = target: GlcNAc(b1-6)GalNAc
In short: as §1

Kdn(a2-3)Gal(b1-4)GlcNAc = target: Kdn(a2-3)Gal(b1-4)GlcNAc
In short: as §1

[10] = target: Man(a1-2)Man(a1-2)Man(a1-3)Man
In short: as §1

[11] = target: Man(a1-2)Man(a1-3)[Man(a1-2)Man(a1-6)]Man(a1-6)[Man(a1-2)Man(a1-2)Man(a1-3)]Man(b1-4)GlcNAc(b1-4)GlcNAc
In short: as §1

[12] = target: Man(a1-2)Man(a1-6)[Man(a1-3)]Man(a1-6)[Man(a1-2)Man(a1-2)Man(a1-3)]Man(b1-4)GlcNAc(b1-4)GlcNAc
In short: as §1

[13] = target: Neu5Ac(a2-3)Gal(b1-3)GalNAc(b1-3)Gal(a1-4)Gal(b1-4)Glc
In short: as §1

[14] = target: Neu5Ac(a2-3)Gal(b1-3)GlcNAc(b1-6)GalNAc
In short: as §1

[15] = target: Neu5Ac(a2-3)Gal(b1-3)GlcNAc6S
In short: as §1

[16] = target: Neu5Ac(a2-3)Gal(b1-4)GlcNAc(b1-3)Gal
In short: as §1

[17] = target: Neu5Ac(a2-3)Gal(b1-4)[Fuc(a1-3)]GlcNAc(b1-2)Man
In short: as §1

[18] = target: Neu5Ac(a2-3)Gal(b1-4)[Fuc(a1-3)]GlcNAc(b1-6)[Neu5Ac(a2-3)Gal(b1-3)]GalNAc
In short: as §1

Neu5Ac(a2-3)GalNAc = target: Neu5Ac(a2-3)GalNAc
In short: as §1

Neu5Ac(a2-6)Gal = target: Neu5Ac(a2-6)Gal
In short: as §1

[19] = target: Neu5Ac(a2-6)Gal(b1-4)GlcNAc(b1-2)[Neu5Ac(a2-6)Gal(b1-4)GlcNAc(b1-6)]Man(a1-6)[Neu5Ac(a2-6)Gal(b1-4)GlcNAc(b1-2)Man(a1-3)][GlcNAc(b1-4)]Man(b1-4)GlcNAc(b1-4)GlcNAc
In short: as §1

[20] = target: Neu5Ac(a2-6)Gal(b1-4)GlcNAc(b1-3)Gal(b1-4)GlcNAc(b1-2)Man(a1-3)[Neu5Ac(a2-6)Gal(b1-4)GlcNAc(b1-3)Gal(b1-4)GlcNAc(b1-2)Man(a1-6)]GalNAc
In short: as §1

[21] = target: Neu5Ac(a2-8)Neu5Ac(a2-3)Gal(b1-3)GalNAc(b1-4)[Neu5Ac(a2-3)]Gal(b1-4)Glc
In short: as §1

[22] = target: Neu5Ac(a2-8)Neu5Ac(a2-3)Gal(b1-3)GalNAc(b1-4)[Neu5Ac(a2-8)Neu5Ac(a2-3)]Gal(b1-4)Glc
In short: as §1

[23] = target: Neu5Gc(a2-6)Gal(b1-4)GlcNAc
In short: as §1

[24] = target: Neu5Gc(a2-8)Neu5Gc(a2-3)Gal(b1-4)GlcNAc
In short: as §1

[25] = target: Neu5Gc(a2-8)Neu5Gc(a2-3)Gal(b1-4)GlcNAc(b1-3)Gal(b1-4)GlcNAc
In short: as §1

[26] = target: Neu5Gc(a2-8)Neu5Gc(a2-6)Gal(b1-4)GlcNAc
In short: as §1

B1: CBP21 (Serratia marcescens), O83009 (protein)
chain: MNKTSRTLLSLGLLSAAMFGVSQQANAHGYVESPASRAYQCKLQLNTQCGSVQYEPQSVEGLKGFPQAGPADGHIASADKSTFFELDQQTPTRWNKLNLKTGPNSFTWKLTARHSTTSWRYFITKPNWDASQPLTRASFDLTPFCQFNDGGAIPAAQVTHQCNIPADRSGSHVILAVWDIADTANAFYQAIDVNLSK
glycan array binding signal (z-score) [1]: -1.64
glycan array binding signal (z-score) [2]: 0.503
glycan array binding signal (z-score) [3]: -0.435
glycan array binding signal (z-score) [4]: 0.04
glycan array binding signal (z-score) [5]: 3.08
glycan array binding signal (z-score) [6]: -0.256
glycan array binding signal (z-score) [7]: -1.31
glycan array binding signal (z-score) [8]: 0.145
glycan array binding signal (z-score) [9]: 0.729
glycan array binding signal (z-score) (GlcNAc(b1-6)GalNAc): -0.697
glycan array binding signal (z-score) (Kdn(a2-3)Gal(b1-4)GlcNAc): -0.42
glycan array binding signal (z-score) [10]: -0.437
glycan array binding signal (z-score) [11]: 2.53
glycan array binding signal (z-score) [12]: 0.074
glycan array binding signal (z-score) [13]: 1.24
glycan array binding signal (z-score) [14]: 0.458
glycan array binding signal (z-score) [15]: -0.561
glycan array binding signal (z-score) [16]: -0.019
glycan array binding signal (z-score) [17]: -1.42
glycan array binding signal (z-score) [18]: -0.314
glycan array binding signal (z-score) (Neu5Ac(a2-3)GalNAc): -0.582
glycan array binding signal (z-score) (Neu5Ac(a2-6)Gal): 0.109
glycan array binding signal (z-score) [19]: 0.063
glycan array binding signal (z-score) [20]: 2.96
glycan array binding signal (z-score) [21]: 4
glycan array binding signal (z-score) [22]: 0.155
glycan array binding signal (z-score) [23]: 0.755
glycan array binding signal (z-score) [24]: -0.788
glycan array binding signal (z-score) [25]: 0.62
glycan array binding signal (z-score) [26]: 0.37
